Results filed as inconclusive are left out. A structure can be active in one record and inactive in another. The source made the active and inactive calls. The call rests on the fitted dose curve; in most records, active means well fitted activation curve with a large enough effect in the repeat runs; inconclusive means weak or mixed curves; inactive means flat fitted curve, though single readings scatter.

40 compounds from PubChem BioAssay (Tox21) can be followed below.
On the % scale 0 is the no-effect control and ±100 the full control effect; potency means the concentration at half of the fitted maximal effect.

This assay is described as follows: A CellTox Green Cytotoxicity Assay to monitor cytotoxicity in HepG2 cells - 16 hour (AID 1224876). Further: nearly all actives have a fitted effect of over 45% in size. Particulars: CellTox Green fluorescence; series mostly up to 76.8 µM; cytotoxicity increase: at the top concentration. From the text: National Center for Advancing Translational Sciences [NCATS]
NIH Chemical Genomics Center [NCGC]
U.S. Environmental Protection Agency [EPA]
National Institutes of Environmental Health Sciences [NIEHS]
National Toxicology Program [NTP]
Cell-based models are critical for drug discovery. Determining the natural cytotoxic effects resulting from test compounds is an essential research activity. A CellTox Green Cytotoxicity Assay to monitor cytotoxicity in real time of continues cell culture during 40 hours of the compound treatment was used to screen Tox21 10K library compounds in HepG2 cells. CellTox Green Cytotoxicity Assay is a nonlytic, homogeneous, biofluorescent method to measure cytotoxicity in cell culture after experimental manipulation. The assay system uses a proprietary asymmetric cyanine dye that is excluded from viable cells but preferentially stains the dead cell's DNA. […] Viable cells produce no appreciable increases in fluorescence. Therefore, the fluorescence signal produced by the binding interaction with dead cell DNA is proportional to cytotoxicity.
The mixture of HepG2 cell suspension and reagents were dispensed at 600cells/6 ul/well in 1536-well tissue culture treated black solid bottom plates using a Multidrop dispenser. After the assay plates were incubated at a 37 C/5% CO2 incubator for 5 hours, 23 nL of compounds dissolved in DMSO, positive and negative controls was transferred to the assay plate by a pintool work station. The plates were incubated at 37 C for 40 hours. The fluorescence intensity were measured at 0h, 8h, 16h, 24h, 32h and 40h time points using ViewLux plate reader during compound treatment.
`CCN(CC)c1ccc2c(-c3ccc(S(=O)(=O)O)cc3S(=O)(=O)[O-])c3ccc(=[N+](CC)CC)cc-3oc2c1`: the “cytotoxicity increase” value was -21% (inactive).
Still for that read-out and setting: under `CNC(=O)c1ccccc1Sc1ccc2c(/C=C/c3ccccn3)n[nH]c2c1` stands 7.94% [at 35.3 µM] (inactive); under `CCOC(=O)Cn1cccc1-c1nc(-c2ccc(OC)cc2)c(-c2ccc(OC)cc2)s1`, 4.45% [at 35.3 µM] (inactive).
Still for that read-out and setting: for `COc1cccc2c1C(=O)c1c(O)c3c(c(O)c1C2=O)C[C@@](O)(C(C)=O)C[C@@H]3O[C@H]1C[C@H](N)[C@H](O)[C@H](C)O1` the value was 18.3% (inactive).
For `CC(C)OC(=O)C(O)(CC(=O)O)CC(=O)O`, the “cytotoxicity increase” value is 0.435% (inactive).
Still for that read-out and setting: for `O=C(O)c1cccc(C(F)(F)F)c1` the value was -0.307% (inactive).
In the case of `CCCCCCC1CCCC(=O)O1` (stereo not given), the “cytotoxicity increase” value is -12.2% (inactive).
Still for that read-out and setting: for `CN1CCN2c3ccccc3Cc3ccccc3C2C1` (stereo not given) the value was 17.5% [at 35.3 µM] (inactive).
Same read-out and setting: under `Clc1nnc(Cl)c2ccccc12` stands 1.11% (inactive).
Consider `CN(C)c1ccc(C(=C2C=CC(=[N+](C)C)C=C2)c2ccc(N(C)C)cc2)cc1`, for which the Potency was 10.9 µM (active) and inactive.
For the compound `COc1cc(/C=C/c2ccccc2)oc(=O)c1`, the “cytotoxicity increase” value is -9.42% (inactive).
With `CCN(CCN)c1cccc(C)c1`, the Potency entry is “inactive”.
Turning to `CCCCCc1ccc(Cl)cc1`, the “cytotoxicity increase” value was -0.417% (inactive).
As for `O=S(=O)(O)c1ccc(N=Nc2c(O)ccc3ccccc23)cc1`, the “cytotoxicity increase” value was -26.3% (inactive).
`C#C[C@]1(O)CC[C@H]2[C@@H]3[C@H](C)CC4=C(CCC(=O)C4)[C@H]3CC[C@@]21C`: the “cytotoxicity increase” value is 0.632% [at 35.3 µM] (inactive).
In the case of `O=C1C(c2[nH]c3ccc(S(=O)(=O)O)cc3c2O)=Nc2ccc(S(=O)(=O)O)cc21`, the “cytotoxicity increase” value was -3.47% (inactive).
`CCCCCCCCCCOC(=O)c1ccccc1C(=O)OCCCCCCCC`: the “cytotoxicity increase” value is -10.4% (inactive).
The same measure, in the same setting: for `O=C(Nc1ccc2c(O)c(N=Nc3ccc(N=Nc4ccc(S(=O)(=O)O)cc4)cc3)c(S(=O)(=O)O)cc2c1)c1ccccc1` the value was -50.6% (inactive).
The same measure, in the same setting: for `COc1cc(S(=O)(=O)O)c(C)cc1N=Nc1c(O)ccc2cc(S(=O)(=O)O)ccc12` the value was -39.2% (inactive).
With `O=c1[nH]c(=O)n([C@H]2C[C@H](O)[C@@H](CO)O2)cc1F`, the Potency is 6.01 µM (active).
With `S=C([S-])NCCNC(=S)[S-].S=C([S-])NCCNC(=S)[S-].[Mn+2].[Zn+2]`, the “cytotoxicity increase” value was -14.2% [at 35.3 µM] (inactive).
The same measure, in the same setting: for `Cc1ccc(C)cc1` the value was 7.82% (inactive); for `CC(C)(C)C1CCC(=O)CC1`, 5.28% (inactive); for `CC1(C)CCC[C@]2(C)[C@H]3CCO[C@]3(C)CC[C@@H]12`, -0.548% (inactive).
With `Cc1ccc(N/N=c2\c(=O)cc/c(=N\Nc3ccc(S(=O)(=O)O)cc3)c2=O)c(C)c1`, the “cytotoxicity increase” value is -27.7% (inactive).
The same measure, in the same setting: for `C#Cc1ccc(-c2ccccc2F)cc1` the value was -17.7% [at 35.3 µM] (inactive); for `COC1=C(OC)C(=O)C(CCCCCCCCCCO)=C(C)C1=O`, -1.39% [at 35.3 µM] (inactive); for `CCC(COC(=O)CCS)(COC(=O)CCS)COC(=O)CCS`, -12.9% (inactive).
On the same count and under the same terms, under `COC(=O)c1ccccc1OC` stands -15.5% (inactive); under `CCCCNS(=O)(=O)c1ccc(C)cc1`, -0.448% (inactive).
The same measure, in the same setting: for `C[C@H]1NCc2cc(-c3ccc4c(=O)c(C(=O)O)cn(C5CC5)c4c3OC(F)F)ccc21` the value was 1.43% [at 15.8 µM] (inactive); for `CC(=O)CC(=O)Nc1ccc(S(=O)(=O)O)cc1`, 0.0177% (inactive).
On to `O[C@@H]([C@H](O)[C@H](O)CBr)[C@H](O)CBr`, for which the “cytotoxicity increase” value was -0.0719% (inactive).
Still for that read-out and setting: for `CC(C)(c1cc(Br)c(OCC(Br)CBr)c(Br)c1)c1cc(Br)c(OCC(Br)CBr)c(Br)c1` (stereo not given) the value was -17.8% [at 35.3 µM] (inactive).
As for `Cc1ccc(-c2ccccc2)cc1`, the Potency was 49 µM (active).
As for `CC(=O)c1ccc(C(C)=O)cc1`, the “cytotoxicity increase” value is 6.66% (inactive).
Same read-out and setting: for `O=C(/C=C/c1ccccc1)OC/C=C/c1ccccc1` the value was 1.04% (inactive); for `O=C(O)CCN(C1(C(=O)NO)CCCC1)S(=O)(=O)c1ccc(Oc2ccc(F)cc2)cc1`, -4.14% (inactive).
The same measure, in the same setting: under `CCCCCCOC(=O)C(C)CC` (stereo not given) stands 1.44% (inactive); under `O=[N+]([O-])c1ccc(F)c(Cl)c1`, -8.87% (inactive).
